Read-out in experiment [1]: TIMP metallopeptidase inhibitor 1 (TIMP1), TIMP1 (gene 7076)
Kind of experiment: BSK_hDFCGF_TIMP1: BioMAP Diversity Plus: hDFCGF Assay for TIMP metallopeptidase inhibitor 1 (TIMP1) Biomarker Activity (AID 2283062). Particulars: primary human foreskin fibroblasts; actives raise or lower the signal. Put shortly: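 Bidirectional curve fitting against DMSO baseline yielded this endpoint, based on ELISA detection of TIMP-1 in primary human foreskin fibroblasts exposed to compound for 24 h.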

Read-out in experiment [2]: Monokine induced gamma interferon (MIG), CXCL9 (gene 4283)
Kind of experiment: BSK_hDFCGF_MIG: BioMAP Diversity Plus: hDFCGF Assay for Monokine induced gamma interferon (MIG) Biomarker Activity (AID 2283063). Particulars: primary human foreskin fibroblasts; actives raise or lower the signal. Put shortly: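 Endpoint derived by bidirectional fitting relative to DMSO; MIG quantified via ELISA in primary human foreskin fibroblasts harvested 24 h after dosing.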

Read-out in experiment [3]: Matrix Metallopeptidase 1 (MMP1), MMP1 (gene 4312)
Briefly: BSK_hDFCGF_MMP1: BioMAP Diversity Plus: hDFCGF Assay for Matrix Metallopeptidase 1 (MMP1) Biomarker Activity (AID 2283064). Conditions: primary human foreskin fibroblasts; actives raise or lower the signal. The gist of the method:
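Primary human foreskin fibroblasts in the hDFCGF system were dosed with test chemical, and MMP1 was measured by ELISA 24 h later. Values come from bidirectional curve fitting against the DMSO baseline.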

Read-out in experiment [4]: Vascular cell adhesion molecule 1 (VCAM1), VCAM1 (gene 7412)
Briefly: BSK_hDFCGF_VCAM1: BioMAP Diversity Plus: hDFCGF Assay for Vascular cell adhesion molecule 1 (VCAM1) Biomarker Activity (AID 2283065).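 As to AC50: VCAM-1 protein level quantified by ELISA after 24 h chemical exposure.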 Conditions: primary human foreskin fibroblasts; actives raise or lower the signal. Put shortly: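 Measured after 24 h chemical treatment of primary human skin fibroblasts, VCAM-1 was detected by ELISA and concentration-response analysed in both directions versus DMSO vehicle.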

Read-out in experiment [5]: Plasminogen activator inhibitor-1 (PAI1), SERPINE1 (gene 5054)
Kind of experiment: BSK_hDFCGF_PAI1: BioMAP Diversity Plus: hDFCGF Assay for Plasminogen activator inhibitor-1 (PAI1) Biomarker Activity (AID 2283066). Particulars: primary human foreskin fibroblasts; actives raise or lower the signal. Put shortly:
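Human foreskin fibroblast primary cells, 24 h chemical exposure; PAI-1 measured by ELISA. Bidirectional fitting relative to DMSO; parallel cultures stained with SRB for total protein to flag overt cytotoxicity.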

Read-out in experiment [6]: Intercellular Adhesion Molecule 1 (ICAM1), ICAM1 (gene 3383)
Kind of experiment: BSK_KF3CT_ICAM1: BioMAP Diversity Plus: KF3CT Assay for Intercellular Adhesion Molecule 1 (ICAM1) Biomarker Activity (AID 2283067). Conditions: primary human keratinocytes with fibroblasts; actives raise or lower the signal. The gist of the method: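 Bidirectional curve fitting against a DMSO baseline was applied to ICAM-1 ELISA signal from primary human skin co-cultures harvested 24 h after treatment, with SRB staining of parallel wells for overt cytotoxicity.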

Read-out in experiment [7]: Interferon-gamma inducible Protein 10 (IP10), CXCL10 (gene 3627)
Kind of experiment: BSK_KF3CT_IP10: BioMAP Diversity Plus: KF3CT Assay for Interferon-gamma inducible Protein 10 (IP10) Biomarker Activity (AID 2283068). Conditions: primary human keratinocytes with fibroblasts; actives raise or lower the signal. The gist of the method:
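Human keratinocyte plus foreskin fibroblast primary co-culture exposed to test chemical for 24 h; IP-10 measured by ELISA. Concentration-response fitted bidirectionally against DMSO control as baseline.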

Experiment [8] is described as follows: BSK_KF3CT_SRB: Viability Assessment in the BioMAP Diversity Plus: KF3CT Assay (AID 2283069).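 Also: total protein by sulforhodamine B staining as a cytotoxicity measure; read 24 h after compound addition.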 Conditions: primary human keratinocytes with fibroblasts. The gist of the method:
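Human primary keratinocyte plus foreskin fibroblast co-culture exposed to chemicals for 24 h. Total protein measured by 0.1% sulforhodamine B staining after 10% TCA fixation, read at 560 nm; bidirectional fitting versus DMSO baseline.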

Read-out in experiment [9]: Interleukin-1 alpha (IL1a), IL1A (gene 3552)
Briefly: BSK_KF3CT_IL1a: BioMAP Diversity Plus: KF3CT Assay for Interleukin-1 alpha (IL1a) Biomarker Activity (AID 2283070). Particulars: primary human keratinocytes with fibroblasts; actives raise or lower the signal. The gist of the method:
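Human keratinocyte plus foreskin fibroblast primary co-culture, sampled 24 h after chemical dosing. IL-1a measured by ELISA; responses fitted bidirectionally against DMSO baseline (negative control), so gain or loss of signal both count.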

Read-out in experiment [10]: TIMP metallopeptidase inhibitor 2 (TIMP2), TIMP2 (gene 7077)
Briefly: BSK_KF3CT_TIMP2: BioMAP Diversity Plus: KF3CT Assay for TIMP metallopeptidase inhibitor 2 (TIMP2) Biomarker Activity (AID 2283071). Conditions: primary human keratinocytes with fibroblasts; actives raise or lower the signal. Put shortly:
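Co-culture of human primary keratinocytes and foreskin fibroblasts, measured 24 h after chemical dosing. TIMP-2 quantified by ELISA and fitted in both directions relative to DMSO. Cytotoxicity checked in parallel cultures by SRB total-protein staining.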

Read-out in experiment [11]: Transforming growth factor beta 1 (TGFb1), TGFB1 (gene 7040)
Briefly: BSK_KF3CT_TGFb1: BioMAP Diversity Plus: KF3CT Assay for Transforming growth factor beta 1 (TGFb1) Biomarker Activity (AID 2283072). Particulars: primary human keratinocytes with fibroblasts; actives raise or lower the signal. The gist of the method: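 Human keratinocyte/foreskin fibroblast co-culture; TGF-b1 measured by ELISA 24 h after dosing, fitted bidirectionally versus DMSO. Cytotoxicity checked in parallel cultures by total protein (SRB staining, 560 nm).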

Read-out in experiment [12]: C-C motif chemokine 2 (Homo sapiens) (UniProt P13500)
Kind of experiment: BSK_KF3CT_MCP1: BioMAP Diversity Plus: KF3CT Assay for Monocyte Chemoattractant Protein 1 (MCP1/CCL2) Biomarker Activity (AID 2283073). Conditions: primary human keratinocytes with fibroblasts; actives raise or lower the signal. The gist of the method:
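Biomarker MCP-1 is measured by ELISA in primary human keratinocytes co-cultured with foreskin fibroblasts, 24 h after chemical treatment; DMSO serves as the negative control and activity baseline.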

Read-out in experiment [13]: Matrix Metallopeptidase 9 (MMP9), MMP9 (gene 4318)
Kind of experiment: BSK_KF3CT_MMP9: BioMAP Diversity Plus: KF3CT Assay for Matrix Metallopeptidase 9 (MMP9) Biomarker Activity (AID 2283074).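 As to AC50: MMP9 protein level quantified by ELISA in the co-culture.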 Conditions: primary human keratinocytes with fibroblasts; actives raise or lower the signal. Put shortly: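 Keratinocyte plus foreskin fibroblast human primary skin co-culture was dosed with chemical and MMP-9 was quantified by ELISA 24 h later. Bidirectional curve fitting used DMSO as negative control and activity baseline.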

Read-out in experiment [14]: urokinase plasminogen activator (uPA), PLAU (gene 5328)
Briefly: BSK_KF3CT_uPA: BioMAP Diversity Plus: KF3CT Assay for urokinase plasminogen activator (uPA) Biomarker Activity (AID 2283075). Particulars: primary human keratinocytes with fibroblasts; actives raise or lower the signal. The gist of the method: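 Human keratinocyte plus foreskin fibroblast primary co-culture exposed to chemical for 24 h. uPA levels were quantified by ELISA, and activity was fitted bidirectionally against a DMSO negative-control baseline.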

Read-out in experiment [15]: CD40, CD40 (gene 958)
Briefly: BSK_LPS_CD40: BioMAP Diversity Plus: LPS Assay for CD40 Biomarker Activity (AID 2283076). Conditions: primary human HUVEC with PBMC; actives raise or lower the signal. Put shortly:
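Using a multiplexed primary human co-culture (umbilical vein endothelium plus PBMC), CD40 was read by ELISA 24 h after dosing, with cytotoxicity tracked by sulforhodamine B staining of parallel cultures and activity fitted bidirectionally versus DMSO.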

Read-out in experiment [16]: E-selectin (Homo sapiens) (UniProt P16581)
Briefly: BSK_LPS_Eselectin: BioMAP Diversity Plus: LPS Assay for Eselectin Biomarker Activity (AID 2283077). Particulars: primary human HUVEC with PBMC; actives raise or lower the signal. Put shortly: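 Dose chemical onto LPS-driven HUVEC/PBMC co-culture; after 24 h, run ELISA for E-selectin; fit up- and down-going responses relative to DMSO control.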

Read-out in experiment [17]: Interleukin-8 (IL8), CXCL8 (gene 3576)
Kind of experiment: BSK_LPS_IL8: BioMAP Diversity Plus: LPS Assay for Interleukin-8 (IL8) Biomarker Activity (AID 2283078). Conditions: primary human HUVEC with PBMC; actives raise or lower the signal. The gist of the method:
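In this LPS system, chemical-treated human umbilical vein endothelium/PBMC co-cultures were harvested at 24 h for IL-8 ELISA.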

A short description of experiment [18]: BSK_LPS_SRB: Viability Assessment in the BioMAP Diversity Plus: LPS Assay (AID 2283079).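 Also: total protein by sulforhodamine B absorbance as a cytotoxicity measure; measured one day after compound addition.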 Particulars: primary human HUVEC with PBMC. The gist of the method: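 Cytotoxicity endpoint in human endothelial–PBMC co-culture: 24 h exposure, then SRB (0.1%) staining, 560 nm read.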
Read-out in experiment [19]: Interleukin-1 alpha (IL1a), IL1A (gene 3552)
Briefly: BSK_LPS_IL1a: BioMAP Diversity Plus: LPS Assay for Interleukin-1 alpha (IL1a) Biomarker Activity (AID 2283080). Conditions: primary human HUVEC with PBMC; actives raise or lower the signal. The gist of the method:
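Primary human HUVEC and PBMC co-culture stimulated with LPS is dosed and harvested at 24 h. Both increases and decreases in ELISA-measured IL-1a are scored relative to DMSO.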

Experiment [20] in a line: BSK_hDFCGF_SRB: Viability Assessment in the BioMAP Diversity Plus: hDFCGF Assay (AID 2283061).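 Also: cells exposed to compound for 24 h before the read.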 Conditions: primary human foreskin fibroblasts. The gist of the method: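 SRB-based viability read on primary human skin fibroblasts at 24 h: TCA fixation, 0.1% dye, 560 nm. Gain or loss of signal is fitted against the DMSO negative control.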

Calls of active or inactive are those of the source. The calls were made as follows: active = hit-call score of the fitted dose curve at least 0.9, where 1 is the maximum; inactive = score below 0.9.

E-selectin (Homo sapiens), sequence (P16581 whole entry, looked up): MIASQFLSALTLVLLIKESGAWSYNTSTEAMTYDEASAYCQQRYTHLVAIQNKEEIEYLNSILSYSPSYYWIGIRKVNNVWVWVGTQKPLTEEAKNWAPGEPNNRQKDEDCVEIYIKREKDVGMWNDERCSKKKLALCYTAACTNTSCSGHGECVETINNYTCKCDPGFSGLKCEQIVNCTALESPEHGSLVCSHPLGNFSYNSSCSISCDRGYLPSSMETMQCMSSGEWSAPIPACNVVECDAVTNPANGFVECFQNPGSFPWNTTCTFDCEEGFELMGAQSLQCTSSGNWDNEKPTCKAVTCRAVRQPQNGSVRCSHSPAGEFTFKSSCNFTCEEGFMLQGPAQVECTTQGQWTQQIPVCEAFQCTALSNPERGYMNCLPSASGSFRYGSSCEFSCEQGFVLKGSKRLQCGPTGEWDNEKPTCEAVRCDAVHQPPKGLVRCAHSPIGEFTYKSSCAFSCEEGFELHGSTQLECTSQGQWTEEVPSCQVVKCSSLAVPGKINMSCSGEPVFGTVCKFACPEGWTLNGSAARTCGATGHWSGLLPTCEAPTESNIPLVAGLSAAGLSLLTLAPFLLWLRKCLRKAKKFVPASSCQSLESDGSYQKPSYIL

With `C=C(C)C(=O)O[C@H]1C[C@@H]2CC[C@@]1(C)C2(C)C`, the AC50 (commonly the concentration giving half of the maximal activity seen) in [1] is 20 µM (active); in experiment [2] it was 34.8 µM (active); in [3], 34.8 µM (active); in [4], 26.4 µM (active); in experiment [5], 12.8 µM (active); in experiment [6], 28.8 µM (active). In addition, the AC50 in experiment [7] is 16.9 µM (active); in experiment [8] it was 14.6 µM (active); in experiment [9], 20 µM (active); in [10], 10.2 µM (active); in experiment [12] it was 12.8 µM (active); in experiment [13], 20 µM (active). Moreover, the AC50 in experiment [14] is 13.8 µM (active); in [15], 27.8 µM (active); in experiment [16], 29.6 µM (active); in experiment [17] it was 31.2 µM (active); in experiment [18], 30.4 µM (active); in experiment [19] it was 25.8 µM (active). For the same molecule, in experiment [11], the outcome was inactive.
For the molecule `CCn1c2ccccc2c2cc(N)ccc21`, the outcome in experiment [20], in experiment [1], in experiment [2], in experiment [3], in [5] and in [6] was inactive. For the same molecule, the outcome in experiment [7], in experiment [8], in [9], in experiment [11], in experiment [12] and in [13] was inactive. In addition, the result in [14], in experiment [16], in experiment [17] and in experiment [18] was inactive. Also, the AC50 in experiment [4] is 0.855 µM (active); in experiment [10] it was 1.49 µM (active); in [15], 5.63 µM (active); in experiment [19], 0.653 µM (active).
In the case of `CC(=O)[C@H]1CC[C@H]2[C@@H]3CC=C4C[C@@H](O)CC[C@]4(C)[C@H]3CC[C@]12C`, the outcome in experiment [20], in experiment [1], in [2], in experiment [3], in [4] and in experiment [5] was inactive. Further, the outcome in experiment [6], in experiment [7], in experiment [8], in experiment [9], in experiment [10] and in experiment [12] was inactive. Further, the outcome in [13], in [14], in experiment [15], in experiment [16], in experiment [17] and in [18] was inactive. Moreover, in experiment [19], the result was inactive.
For the molecule `O=C=NC1CCC(CC2CCC(N=C=O)CC2)CC1` (configuration not stated), the result in experiment [20], in experiment [1], in experiment [2], in experiment [3], in experiment [4] and in experiment [6] was inactive. Further, the outcome in experiment [7], in [8], in experiment [9], in experiment [10], in experiment [11] and in [12] was inactive. The result in experiment [13], in experiment [15], in [16], in [17], in experiment [18] and in [19] was inactive. In addition, the figures for the AC50 in experiment [5] and in [14] were 25.6 µM (active) and 0.016 µM (active), respectively.
In the case of `CC(=O)OCCC(C)CC(C)(C)C` (configuration not stated), the result in [20], in [1], in experiment [2], in [3], in [4] and in experiment [5] was inactive. The outcome in [6], in experiment [7], in experiment [8], in [9], in experiment [10] and in experiment [12] was inactive. Besides, the result in experiment [13], in experiment [14], in experiment [15], in [16], in experiment [17] and in experiment [18] was inactive. Moreover, the result in [19] was inactive.
Regarding `CCCCCCCCCCCCCCCCCC(=O)OCC(CC)CCCC` (configuration not stated), the result in experiment [20], in experiment [1], in experiment [2], in [3], in [4] and in experiment [5] was inactive. Moreover, the result in experiment [6], in experiment [7], in experiment [8], in experiment [9], in experiment [10] and in [11] was inactive. In addition, the result in experiment [12], in [13], in experiment [14], in [15], in [16] and in experiment [17] was inactive. For the same molecule, the outcome in experiment [18] and in experiment [19] was inactive.
